Activity calls are given as the source filed them. How the source made its calls: active means hit-call score of the fitted dose curve at least 0.9, where 1 is the maximum; inactive means score below 0.9.

Outcome and AC50 data for 28 compounds are collected here from PubChem BioAssay (EPA / NIEHS).

Read-out in the first test: Potassium channel subfamily K member 1 (KCNK1), KCNK1 (gene 3775)
As to the kind of experiment: LTEA_HepaRG_KCNK1: Life Technologies and Expression Analysis (LTEA) Assay for Potassium channel subfamily K member 1 (KCNK1) using HepaRG (AID 2283511). To be noted: mRNA level, 48 h; actives raise or lower the signal. The method, boiled down:
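Gain or loss of KCNK1 mRNA is the read-out, quantified by qRT-PCR against three housekeeping genes after 48 h chemical treatment of human HepaRG liver cells. Concentrations ran from 100 uM downward in half-log steps, vehicle 0.5% DMSO.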
As to `Nc1cc(Cl)cc(C(=O)O)c1Cl`, the call was inactive.
On to `O=C(Nc1ccccc1)c1ccccc1I`, for which the compound was classed as inactive.
On the same count and under the same terms, then `OCCOCCO`, with “inactive”; and `Nc1ccc(Cl)cc1N`, with “inactive”.
`Cc1ccc(N)cc1`: the call was inactive.
Regarding `N#CC(Br)Br`, the compound was called inactive.
On the same count and under the same terms, under `Nc1ccc(Oc2ccc(N)cc2)cc1` stands “inactive”; under `[O-][Cl+]O`, “inactive”.
Still for that read-out and setting: then `CCCCCCCCOC(=O)c1ccc(C(=O)OCCCCCCCC)c(C(=O)OCCCCCCCC)c1`, with “inactive”; and `COc1cc(C=O)cc2c1[C@H](COC(N)=O)[C@]1(OC(C)=O)ON2C[C@H]2[C@@H]1N2C(C)=O`, with “inactive”; and `CCCCC(CC)COC(=O)c1ccc(C(=O)OCC(CC)CCCC)c(C(=O)OCC(CC)CCCC)c1` (stereo not given), with “inactive”.
Take `Cn1cc(-c2ccccc2)c(=O)c(-c2cccc(C(F)(F)F)c2)c1`: the call was inactive.
On the same count and under the same terms, under `CN(C)c1ccccc1` stands “inactive”.
On to `CCC(C)c1ccc(O)cc1` (stereo not given), for which the result was inactive.
On the same count and under the same terms, under `N#CC(Br)(Br)C(N)=O` stands “inactive”; under `C1=Cc2cccc3cccc1c23`, “inactive”.
Take `CO[C@@H]1[C@H](OC(=O)NC(=O)CCl)CC[C@]2(CO2)[C@H]1[C@@]1(C)O[C@@H]1CC=C(C)C`: the outcome was inactive.
Same read-out and setting: then `CC(C)(C)OOC(C)(C)CCC(C)(C)OOC(C)(C)C`, with “inactive”; and `Cc1cccc(N)c1N`, with “inactive”.
Still for that read-out and setting: under `O=C(Oc1ccc(Br)cc1)N1CCN2CCC1CC2` stands “inactive”.
Same read-out and setting: then `O=P(OCCCl)(OCCCl)OCCCl`, with “inactive”; and `CNC(=O)Oc1cccc2c1OC(C)(C)C2`, with “inactive”; and `ClC1=C(Cl)C2(Cl)C3C(Cl)C=CC3C1(Cl)C2(Cl)Cl` (stereo not given), with “inactive”.
For the compound `[Cl-].[Cl-].[Hg+2]`, the result was inactive.
Consider `O=Cc1ccco1`, for which the compound was called inactive.
Still for that read-out and setting: then `Cc1ccc(N)c(N)c1`, with “inactive”; and `COP(=S)(OC)SCN1C(=O)c2ccccc2C1=O`, with “inactive”.
The same measure, in the same setting: then `CC(C)COC(=O)c1ccccc1C(=O)OCC(C)C`, with “inactive”.

Read-out in the next test: Keratin 19 (KRT19), KRT19 (gene 3880)
As to the kind of experiment: LTEA_HepaRG_KRT19: Life Technologies and Expression Analysis (LTEA) Assay for Keratin 19 (KRT19) using HepaRG (AID 2283512). Conditions: mRNA level, 48 h; actives raise or lower the signal. The method in brief:
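HepaRG, 48 h chemical exposure, 8-pt half-log CRC from 100 uM, 0.5% DMSO vehicle, duplicates. Readout: TaqMan qRT-PCR of KRT19 mRNA, housekeeping-normalized (ACTB/GAPDH/POLR2A). Bidirectional fit vs DMSO baseline.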
`Nc1cc(Cl)cc(C(=O)O)c1Cl`: the result was inactive.
By AC50 is commonly meant the midpoint of the concentration-response curve, whichever way the signal moves. With `O=C(Nc1ccccc1)c1ccccc1I`, the AC50 was 22.6 µM (active).
`OCCOCCO`: the outcome was inactive.
For `Nc1ccc(Cl)cc1N`, the AC50 was 33.5 µM (active).
With `Cc1ccc(N)cc1`, the outcome was inactive.
Still for that read-out and setting: then `N#CC(Br)Br`, with “inactive”; and `Nc1ccc(Oc2ccc(N)cc2)cc1`, with “inactive”; and `[O-][Cl+]O`, with “inactive”.
Take `CCCCCCCCOC(=O)c1ccc(C(=O)OCCCCCCCC)c(C(=O)OCCCCCCCC)c1`: the result was inactive.
As to `COc1cc(C=O)cc2c1[C@H](COC(N)=O)[C@]1(OC(C)=O)ON2C[C@H]2[C@@H]1N2C(C)=O`, the AC50 is 1.49 µM (active).
As to `CCCCC(CC)COC(=O)c1ccc(C(=O)OCC(CC)CCCC)c(C(=O)OCC(CC)CCCC)c1` (stereo not given), the outcome was inactive.
Same read-out and setting: then `Cn1cc(-c2ccccc2)c(=O)c(-c2cccc(C(F)(F)F)c2)c1`, with “inactive”; and `CN(C)c1ccccc1`, with “inactive”; and `CCC(C)c1ccc(O)cc1` (stereo not given), with “inactive”.
With `N#CC(Br)(Br)C(N)=O`, the compound was classed as inactive.
`C1=Cc2cccc3cccc1c23`: the compound was called inactive.
Still for that read-out and setting: then `CO[C@@H]1[C@H](OC(=O)NC(=O)CCl)CC[C@]2(CO2)[C@H]1[C@@]1(C)O[C@@H]1CC=C(C)C`, with “inactive”.
On the same count and under the same terms, then `CC(C)(C)OOC(C)(C)CCC(C)(C)OOC(C)(C)C`, with “inactive”.
Regarding `Cc1cccc(N)c1N`, the AC50 is 21.3 µM (active).
Regarding `O=C(Oc1ccc(Br)cc1)N1CCN2CCC1CC2`, the call was inactive.
Regarding `O=P(OCCCl)(OCCCl)OCCCl`, the outcome was inactive.
The same measure, in the same setting: under `CNC(=O)Oc1cccc2c1OC(C)(C)C2` stands “inactive”; under `ClC1=C(Cl)C2(Cl)C3C(Cl)C=CC3C1(Cl)C2(Cl)Cl` (stereo not given), “inactive”.
As for `[Cl-].[Cl-].[Hg+2]`, the AC50 was 29.3 µM (active).
Consider `O=Cc1ccco1`, for which the call was inactive.
Turning to `Cc1ccc(N)c(N)c1`, the AC50 was 32.8 µM (active).
Turning to `CC(C)COC(=O)c1ccccc1C(=O)OCC(C)C`, the outcome was inactive.
